Inconclusive results are not listed. A call without a number means that no potency is given here. Active and inactive are the calls of the source. Calls follow the shape of the dose curve; as a rule, active = well fitted cell-killing curve with a large enough effect in the repeat runs; inconclusive = weak or mixed curves, or effect the other way; inactive = flat fitted curve, though single readings scatter.
Potency is read from the fitted curve at half-maximal effect.

This assay is described as follows: qHTS assay to identify small molecule that activate the aryl hydrocarbon receptor (AhR) signaling pathway - cell viability counter screen (AID 743086). Also: nearly all actives have a fitted effect of over 45% in size. The following applies: HepG2-AhR-luc viability, CellTiter-Fluor, 24 h; series mostly up to 70.3 µM. The method, boiled down: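 Cytotoxicity counter screen: CellTiter-Fluor signal (30 min, 37 C) in 4000 HepG2 cells/well carrying the DRE-luciferase reporter, following 24 h compound exposure at 37 C.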
With `CCCCCC=CCC=CCCCCCCCC(=O)OCC`, the Potency entry is “inactive”. Still for that read-out and setting: in the case of `O=C(Nc1ccc([N+](=O)[O-])cc1)Nc1ccc([N+](=O)[O-])cc1` it was “inactive”. Same read-out and setting: in the case of `C/C=C/C=C/CCCCCCCO` it was “inactive”.

As for `C=CC(C)=CCC=C(C)C`, the Potency entry was “inactive”. On the same count and under the same terms, the value for `CCOC(=O)/C=C/C(=O)O` was “inactive”; that for `CNC(=O)N(c1ccccc1)c1ccccc1` was “inactive”; that for `CC(Cl)C(Cl)Cl` (stereo not given) was “inactive”.

For `CC(C)c1nnc2ccc(-c3ocnc3-c3cc(F)ccc3F)cn12`, the Potency entry is “inactive”.

`CCOC(=O)[C@@H](C)Oc1ccc(Oc2nc3ccc(Cl)cc3o2)cc1`: the Potency entry was “inactive”. The same measure, in the same setting: the value for `CCCCCCCCCCCCCCC[C@H](O)[C@@H](N)CO` was “inactive”. With `CC(=O)Oc1ccc2c(c1)CC[C@@H]1[C@@H]2CC[C@]2(C)[C@@H](O)CC[C@@H]12`, the Potency entry is “inactive”. For the molecule `C=CCOC(=O)/C=C\C(=O)OCC=C`, the Potency result is “inactive”. The same measure, in the same setting: in the case of `CC1CC(O)CC(C)(C)C1` (stereo not given) it was “inactive”; in that of `COc1ccc(C(=O)c2cccc(O)c2)c(OC)c1`, “inactive”; in that of `CO[Si](C)(OC)OC`, “inactive”. The same measure, in the same setting: the value for `Cc1nc2ccccc2s1` was “inactive”; that for `CN(C)C(=O)Nc1ccc(Oc2ccc(Cl)cc2)cc1` was “inactive”; that for `C[Si](NC1CCCCC1)(NC1CCCCC1)NC1CCCCC1` was “inactive”. Still for that read-out and setting: the value for `CCCCCCCC/C=C\CCCCCCCC(=O)OC(CO)CO` was “inactive”; that for `Cc1oncc1C(=O)Nc1ccc(C(F)(F)F)cc1` was “inactive”; that for `CSc1ccc(Oc2ccc(S(N)(=O)=O)cc2CN(C)C)cc1C` was “inactive”. As to `Cc1nc2ccccn2c(=O)c1CCN1CCC(C(=O)c2ccc(F)cc2)CC1`, the Potency result was “inactive”. On the same count and under the same terms, in the case of `CN1CCN(c2c(F)cc3c(=O)c(C(=O)O)cn4c3c2OCN4C)CC1` it was “inactive”. As for `[O]=[Bi]`, the viability change, negative = cytotoxic was -5.07% [at 8.47 µM] (inactive). Consider `CCC(C(=O)OCCOCCN(CC)CC)c1ccccc1` (stereo not given), for which the Potency entry was “inactive”.

For `CC(N)CN` (stereo not given), the Potency result is “inactive”.

For the molecule `CCOC(=O)c1ccccc1C`, the Potency entry was “inactive”. The same measure, in the same setting: in the case of `Nc1nccs1` it was “inactive”; in that of `CC[C@@H]([C@H](C)O)n1ncn(-c2ccc(N3CCN(c4ccc(OC[C@@H]5CO[C@@](Cn6cncn6)(c6ccc(F)cc6F)C5)cc4)CC3)cc2)c1=O`, “inactive”. In the case of `CC(C)CCCC(=O)O`, the Potency result is “inactive”.

For the molecule `CN(C(=O)C(Cl)Cl)c1ccc(OC(=O)c2ccco2)cc1`, the Potency result was “inactive”. The same measure, in the same setting: the value for `CN1C(=O)CC(C)(c2ccccc2)C1=O` (stereo not given) was “inactive”; that for `N#C[C@@H]1C[C@@H]2C[C@@H]2N1C(=O)[C@@H](N)C12CC3CC(CC(O)(C3)C1)C2` was “inactive”; that for `Cc1occc1C(=O)Nc1ccc(C(=O)N2CCC(F)(F)/C(=C\C(=O)N3CCC(N4CCCCC4)CC3)c3ccccc32)cc1` was “inactive”. Same read-out and setting: in the case of `CCc1nn(CCCN2CCN(c3cccc(Cl)c3)CC2)c(=O)n1CCOc1ccccc1` it was 23.7 µM (active); in that of `OCC1CC=CCC1` (stereo not given), “inactive”. On the same count and under the same terms, in the case of `O=C(c1ccc(O)cc1)c1ccc(Cl)cc1` it was “inactive”.

With `CO/N=C1\CN(c2nc3c(cc2F)c(=O)c(C(=O)O)cn3C2CC2)CC1CN` (stereo not given), the Potency result was “inactive”. On the same count and under the same terms, the value for `CCCCC(CC)C(=O)OCCOCCOCCOCCOC(=O)C(CC)CCCC` (stereo not given) was “inactive”. Still for that read-out and setting: the value for `CC(=O)OCC(=O)[C@H]1CC[C@H]2[C@@H]3CCC4=CC(=O)CC[C@]4(C)[C@H]3CC[C@]12C` was “inactive”.
